Bioassay records deposited in PubChem BioAssay by several laboratories.
EWS-Fli inh: EWS/Fli transcriptional activity inhibition. 0.67% of 350,000 active. inhibition, % at 12.6 µM. A673 NR0B1-luciferase reporter, viability-normalised;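 active = mean inhibition of at least 50% after viability correction, with every replicate also passing that limit; inconclusive = mean reaches 50% but only one of two replicates passes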;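 note: firefly luciferase signal divided by Alamar Blue viability fluorescence both relative to DMSO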
EBV LMP1 NFkB: reduces LMP1-driven NF-kappaB luciferase signal | LMP1-induced NF-kappaB luciferase reporter cells, luminescence | inhibition, % at 12.5 µM | 0.69% of 350,000 active | AID 504558; in the data active = inhibition above about 41%; inconclusive = no clear call, values can overlap the other calls;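 note: 0% = neutral control wells and 100% = reference inhibitor control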
LGR2 antag: Drosophila LGR2 receptor signaling inhibition | HEK293 LGR2, CRE-luciferase, bursicon-stimulated, 4 h | inhibition, % at 9.99 µM | 0.35% of 380,000 active;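 active = drop in luminescence signal, shown as inhibition above about 50% in the replicate tests, limit read from the data, passing the limit was not always enough; inconclusive = probably only some replicates passing the limit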;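 note: agonist challenge used bursicon conditioned medium at about half maximal strength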
TROY NFkB inh: TROY signaling inhibition; Q293 LMP1-TROYcd NF-kB luciferase reporter, 4 h; inhibition, % at 10 µM; 0.98% of 360,000 active; AID 1347056;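 active = compounds whose plate-normalised and pattern-corrected inhibition of the luciferase reporter signal at the single screening dose is 50% or more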
TWEAK-Fn14 inh: blocks TWEAK-Fn14 interaction in a reporter cell assay. TWEAK-stimulated Fn14 reporter cells, luciferase luminescence, 8 h. inhibition, % at 10 µM. 2% of 360,000 active. AID 1159606; in the data active = inhibition above about 50%
An asterisk follows results filed as active; ? = inconclusive; . = no result given. Rows were chosen to be rich in hits. Some 2.5% of all compounds tested hit in one or more screens of this group.

SMILES | EWS-Fli inh | EBV LMP1 NFkB | LGR2 antag | TROY NFkB inh | TWEAK-Fn14 inh
CNC[C@H]1Oc2cc(C#CC3CCCCC3)ccc2S(=O)(=O)N([C@H](C)CO)C[C@@H]1C | 15 | . | -2 | . | .
COc1cc(NC(=O)c2ccnc(N)c2)cc(C(=O)Nc2cccc(C(F)(F)F)c2)c1 | -14 | 5 | -17 | -29 | -20
O=C(C[C@@H]1C[C@H]2c3cc(NS(=O)(=O)c4ccc(F)cc4)ccc3O[C@H]2[C@@H](CO)O1)NCc1ccc(Oc2ccccc2)cc1 | 59* | . | . | . | .
COc1cccc(-n2nc(C(N)=O)c(O)cc2=O)c1 | 2 | 10 | -15 | 12 | 8
COCC#Cc1ccc([C@@H]2[C@H]3CN(C(=O)Nc4ccc(F)cc4)CC(=O)N3[C@H]2CO)cc1 | 0 | . | -3 | . | .
Oc1ccc(CN2CCN(Cc3ccccc3)CC2)c2cccnc12 | . | -4 | . | -7 | 3
COCCN(C(=O)c1csnn1)C(C(=O)NC1CCCC1)c1ccccc1F (stereo not given) | 1 | -4 | -3 | 17 | 66*
COc1ccc2c3c(n(C)c2c1)[C@H](CO)N(C(C)=O)CC31CCN(C(=O)C2CC2)CC1 | 6 | . | 2 | . | .
Clc1ccc(C2=Nn3c(nnc3-c3n[nH]c4c3CCC4)SC2)cc1 | . | 14 | . | 18 | 55*
COc1ccc(S(=O)(=O)NCc2ccccn2)cc1NC(=O)c1ccccc1C | 60* | -15 | 6 | 2 | 14
Cc1cccc(-n2ncc3c(N4CCOCC4)ncnc32)c1 | 68* | 66* | 90* | 68* | 85*
C=CCNc1nc(Nc2ccc(-c3nc4ccccc4o3)cc2)nc(N2CCOCC2)n1 | 11 | -6 | -8 | 58* | 53*
Cc1ccc2[nH]c(=S)cc(C)c2c1 | . | 5 | . | 6 | -2
CN(C)c1ccc(/C=N/NC(=S)NCc2ccco2)cc1 | 5 | 2 | . | -31 | -13
CC(c1ccccc1)C1C(C#N)=C(N)SC(N)=C1C#N (stereo not given) | . | -2 | . | -9 | 0
O=C(Nc1cccc(C(=O)O)c1)Nc1ccccc1Cl | ? | ? | 70* | -51 | -13
COC(=O)C[C@@H]1CC[C@H]2[C@@H](COc3ccc(NC(=O)Nc4cccc(Cl)c4)cc3C(=O)N2C)O1 | 45 | . | -5 | . | .
ClC(Cl)(c1nnnn1-c1ccccc1)c1nnnn1-c1ccccc1 | . | -5 | -9 | 59* | 18
Cc1cc(C(=O)COC(=O)C2CCN(C(=O)c3ccc(Cl)cc3)CC2)c(C)n1CC1CCCO1 (stereo not given) | -12 | 5 | 2 | 19 | 68*
O=C(NCCn1cc(SCc2ccccc2F)c2ccccc21)c1c(F)cccc1F | -25 | -13 | . | 34 | 62*
COc1ccc(F)cc1-c1cc(NC(C)=O)c2ncc(-c3cc(OC)c(OC)c(OC)c3)n2c1 | 43 | . | -12 | 20 | 36
COc1cccc(NC(=O)c2nc(S(C)(=O)=O)ncc2Cl)c1 | 59* | -5 | 1 | 53* | 74*
O=C(N/N=C/c1c(O)ccc2ccccc12)c1ccc(Br)o1 | . | 61* | 17 | 12 | 20
CSc1ccc(/C=N/Nc2cccc(C(=O)O)c2)cc1 | . | 56* | . | -28 | -61
Cc1nccn1CC(=O)N/N=C/c1cccs1 | 1 | -1 | 3 | -5 | 74*
SMILES | EWS-Fli inh | EBV LMP1 NFkB | LGR2 antag | TROY NFkB inh | TWEAK-Fn14 inh
COc1ccc2c3c([nH]c2c1)[C@@H](CO)N(Cc1nccs1)CC31CN(C(=O)C2CCOCC2)C1 | 2 | . | -4 | . | .
O=C(C[C@H]1CC[C@@H](NC(=O)Nc2ccccc2F)[C@@H](CO)O1)NCc1ccc(-c2ccccc2)cc1 | -1 | . | -13 | . | .
O=C(NC(Nc1ncc(S(=O)(=O)c2ccc([N+](=O)[O-])cc2)s1)(C(F)(F)F)C(F)(F)F)c1ccc(Cl)cc1 | . | 24 | . | 53* | 47
C[C@H]1CN([C@@H](C)CO)C(=O)c2cc(NC(=O)CCCN(C)C)ccc2O[C@H]1CN(C)S(=O)(=O)c1ccccc1 | -16 | . | -5 | . | .
CNc1cncc(-c2cc(OC)ccc2OC)n1 | -7 | . | 2 | 9 | 0
C[C@H](CO)N1C[C@H](C)[C@@H](CN(C)Cc2ccc3c(c2)OCO3)Oc2ccc(NS(=O)(=O)c3cn(C)cn3)cc2C1=O | 5 | . | 1 | . | .
O=[N+]([O-])c1ccc(NC(=S)NCc2ccc(F)cc2)cc1 | 8 | 9 | 8 | 56* | 36
CCOC(=O)c1cc(-c2ccccc2)n(CC(=O)Nc2cccc(OC)c2)c1C | 10 | 53* | -2 | -15 | 8
COc1ccc(-c2nc3ccccc3s2)cc1 | 79* | 34 | 80* | 52* | 75*
CN1CCN(C(=O)C[C@@H]2CC[C@H](NC(=O)c3ccc4c(c3)OCO4)[C@@H](CO)O2)CC1 | 9 | . | -11 | . | .
Cc1cccc(Nc2nc(-c3ccncc3)cs2)c1 | -26 | -34 | -72 | 14 | 11
O=C(NC(=S)N1CCCCC1c1cccnc1)c1ccc(F)cc1 (stereo not given) | 2 | 9 | 10 | 73* | 5
CCOc1ccc(CN2CCN(Cc3c(C)nn(CC)c3C)CC2CCO)cc1 (stereo not given) | -1 | 1 | -8 | 0 | 76*
C[C@H]1CN([C@@H](C)CO)C(=O)c2cc(NC(=O)C3CCCCC3)ccc2O[C@H]1CN(C)Cc1ccc(Cl)c(Cl)c1 | -1 | . | 7 | . | .
COc1ccc(S(=O)(=O)N(C)C[C@@H]2Oc3c(NS(=O)(=O)c4cn(C)cn4)cccc3C(=O)N([C@H](C)CO)C[C@@H]2C)cc1 | -4 | . | 10 | . | .
O=[N+]([O-])c1cccc(S(=O)(=O)Nc2ccc(S(=O)(=O)N3CCCC3)cc2)c1 | 10 | 5 | 4 | 6 | -6
CC(SCc1cn2cc(Cl)ccc2n1)C(=O)O (stereo not given) | . | 2 | . | . | 76*
O=c1c2cnn(-c3ccccc3)c2nc(-c2cccs2)n1-c1ccc(Cl)cc1 | . | 44* | 10 | 7 | 31
COc1ccc(COc2ccccc2C(=O)NCc2ccccc2)cc1F | . | 22 | -12 | 47 | 69*
CN1C(=O)N(C)c2ccc(Br)c3cccc1c23 | -2 | 1 | 6 | 65* | 18
COc1ccc(NC(=O)Nc2ccc3c(c2)C(=O)N([C@@H](C)CO)C[C@@H](C)[C@@H](CN(C)Cc2ccccc2)O3)cc1 | 6 | . | -6 | . | .
O=C(Nc1ccc2nc(-c3ccco3)c(-c3ccco3)nc2c1)NC1CC1 | . | -3 | . | 4 | 73*
COc1ccc(OC)c(-c2csc(NC(=O)c3ccc(OCC4CCCO4)cc3)n2)c1 (stereo not given) | -12 | -13 | -20 | 23 | 7
O=C(NC1CC1)C1=C[C@@H](c2ccc(Br)cc2)C[C@@H](OCCCCO)O1 | -8 | 1 | . | 51* | 16
O=C(Cn1ncc(Cl)c(Cl)c1=O)c1ccc(Cl)cc1 | . | -78 | . | 13 | 83*
C#CCOCCOCCOCCNc1nc(N2CCN(C(=O)CCCCCCCCCCNC(=O)[C@@H](CCSC)n3cc(CCO)nn3)CC2)nc(N2CCN(C(=O)CCCCCCCCCCNC(=O)[C@@H]([C@H](C)O)n3cc(C)nn3)CC2)n1 | 31 | -3 | 11 | -28 | 23
